# Compounds without any hit were thinned out: in the full panel of roughly 79,000, 15% have a hit. Values without a mark were called inactive. Calls of active or inactive are those of the source. Rule as the data show it: active = growth inhibition above about 70%; inactive = the rest.
# Test: NCI Yeast Anticancer Drug Screen. Data for the bub3 strain (AID 167)
# Details: S. cerevisiae bub3 mutant strain, at 5.0 µM (retest, dose inferred, filed as 0.5), active compounds read high
# In short: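 Inhibition values come from growth of compound-treated mutant yeast normalised to vehicle-treated controls.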
row,SMILES,growth inhibition
1,C=CC(=O)N1C/C(=C\c2ccc(F)cc2)C(=O)/C(=C/c2ccc(F)cc2)C1,21%
2,CCOc1ccc2c(c1)n([O-])c1ccccc1[n+]2=O,17%
3,O=C(/C(Cl)=N/O)c1ccccc1,91% (active)
4,O=C(NC1CCN(Cc2ccccc2)CC1)c1ccc(I)cc1,60%
5,O=C1c2ccccc2CCC1C(O)(C(F)(F)F)C(F)(F)F (stereo not given),-12%
6,O=C(C(=O)n1ncc(Cl)c(Cl)c1=O)n1ncc(Cl)c(Cl)c1=O,-2%
7,OC1OCC(OCc2ccccc2)C(OCc2ccccc2)C1OCc1ccccc1 (stereo not given),-5%
8,CN1CCC(OC(=O)c2ccc3ncccc3c2)CC1,-4%
9,CCC(c1ccc(O)cc1)C(CC)c1ccc(OCC(N)=O)cc1 (stereo not given),-15%
10,CCCCCCCC(=O)O[C@H]1[C@H]2[C@@H](CC1(C)C)C(=O)[C@]13O[C@H]1C(=O)[C@]1(CO1)[C@]23C,83% (active)
11,CN1CCCN(C)C1c1cc([N+](=O)[O-])ccc1O,-6%
12,CCOC(=O)C[n+]1c(C)sc2ccccc21,-6%
13,O=C(O)C(CCc1cccc2ccccc12)c1ccccc1 (stereo not given),3%
14,O=C1C(Cl)=C(Cl)C(=O)C2CC=CCC12 (stereo not given),91% (active)
15,Nc1n[nH]c(=O)c2cccnc12,1%
16,OC(CBr)c1cc(-c2ccccc2)nc2ccccc12 (stereo not given),1%
17,O=C(O)CCCc1ccc2c(c1)CC1(C2)Cc2ccc(CCCC(=O)O)cc2C1,20%
18,CC1=Nc2ccccc2/C1=C\c1c(C)[nH]c2ccccc12,53%
19,CC(=O)C(C(=N)C#N)C(=O)Nc1ccccc1 (stereo not given),6%
20,COc1ccc2nc3cc(Cl)ccc3c(NCCC[N+](C)(C)CCCCCCCCCC[N+](C)(C)CCCNc3c4ccc(Cl)cc4nc4ccc(OC)cc34)c2c1,21%

row,SMILES,growth inhibition
1,Oc1cc(Cl)cc2c1-c1ccc(Cl)cc1C2O (stereo not given),31%
2,CC1(C)OC(=O)C(=NNc2ccccc2[N+](=O)[O-])C(=O)O1,3%
3,Clc1ccc(OCC2CO2)c(Cl)c1 (stereo not given),6%
4,O=c1ccc([N+](=O)[O-])c[nH]1.[Ag],98% (active)
5,O=C1CSC(c2c[nH]c3ccccc23)N1c1cccc(Cl)c1 (stereo not given),16%
6,Fc1cccc(NC(=S)SCc2ccco2)c1,-11%
7,S=c1[nH]nc(SCc2ccc(Cl)c(Cl)c2)c2[nH]cnc12,-8%
8,Cc1c(Cl)cccc1NC(=O)/C(Cl)=C(\Cl)C(=O)O,-3%
9,Nc1ccc2ccc3cccc4ccc1c2c34,-2%
10,O=C(C(/C=N/C(=S)NCc1ccccc1)=C(/O)c1ccccc1)c1ccccc1,2%
11,C/C(=N\NC(=S)Nc1ccc(Cl)cc1)c1nc2ncccc2[nH]1,-28%
12,O=C(/C=C\c1ccc(Cl)c(Cl)c1)c1cccs1,-4%
13,CC12CC(O)C3C(CCC4CCCCC43C)C1CC/C2=N/O (stereo not given),10%
14,CCCn1cc2c(SC)nc(SC)nc2n1,4%
15,Cc1ccc(C2(O)c3ccccc3-c3ccccc32)cc1,-8%
16,C=CCc1ccc2c(C)cc[n+](C)c2c1O,1%
17,COC(=O)c1nc(NC#N)[nH]c(=O)c1CCCCCc1cnc(NC#N)nc1,0%
18,Cc1c2cnccc2c(C)c2c1c1ccccc1n2CCOC(=O)c1ccccc1,8%
19,C/C(=N/O)c1ccc2c(c1)C(C)c1ccccc1-2 (stereo not given),-62%
20,Oc1ccc2ccccc2c1I,96% (active)

# Same assay, conditions: S. cerevisiae bub3 mutant strain, at 50.0 µM (retest, dose inferred, filed as 5.0), active compounds read high
row,SMILES,growth inhibition
1,C=CC(=O)N1C/C(=C\c2ccc(F)cc2)C(=O)/C(=C/c2ccc(F)cc2)C1,94% (active)
2,CCOc1ccc2c(c1)n([O-])c1ccccc1[n+]2=O,98% (active)
3,O=C(/C(Cl)=N/O)c1ccccc1,99% (active)
4,O=C(NC1CCN(Cc2ccccc2)CC1)c1ccc(I)cc1,49%
5,O=C1c2ccccc2CCC1C(O)(C(F)(F)F)C(F)(F)F (stereo not given),1%
6,O=C(C(=O)n1ncc(Cl)c(Cl)c1=O)n1ncc(Cl)c(Cl)c1=O,-1%
7,OC1OCC(OCc2ccccc2)C(OCc2ccccc2)C1OCc1ccccc1 (stereo not given),51%
8,CN1CCC(OC(=O)c2ccc3ncccc3c2)CC1,2%
9,CCC(c1ccc(O)cc1)C(CC)c1ccc(OCC(N)=O)cc1 (stereo not given),27%
10,CCCCCCCC(=O)O[C@H]1[C@H]2[C@@H](CC1(C)C)C(=O)[C@]13O[C@H]1C(=O)[C@]1(CO1)[C@]23C,97% (active)
11,CN1CCCN(C)C1c1cc([N+](=O)[O-])ccc1O,95% (active)
12,CCOC(=O)C[n+]1c(C)sc2ccccc21,15%
13,O=C(O)C(CCc1cccc2ccccc12)c1ccccc1 (stereo not given),73% (active)
14,O=C1C(Cl)=C(Cl)C(=O)C2CC=CCC12 (stereo not given),99% (active)
15,Nc1n[nH]c(=O)c2cccnc12,-4%
16,OC(CBr)c1cc(-c2ccccc2)nc2ccccc12 (stereo not given),99% (active)
17,O=C(O)CCCc1ccc2c(c1)CC1(C2)Cc2ccc(CCCC(=O)O)cc2C1,29%
18,CC1=Nc2ccccc2/C1=C\c1c(C)[nH]c2ccccc12,97% (active)
19,CC(=O)C(C(=N)C#N)C(=O)Nc1ccccc1 (stereo not given),-2%
20,COc1ccc2nc3cc(Cl)ccc3c(NCCC[N+](C)(C)CCCCCCCCCC[N+](C)(C)CCCNc3c4ccc(Cl)cc4nc4ccc(OC)cc34)c2c1,98% (active)

row,SMILES,growth inhibition
1,Oc1cc(Cl)cc2c1-c1ccc(Cl)cc1C2O (stereo not given),97% (active)
2,CC1(C)OC(=O)C(=NNc2ccccc2[N+](=O)[O-])C(=O)O1,21%
3,Clc1ccc(OCC2CO2)c(Cl)c1 (stereo not given),-7%
4,O=c1ccc([N+](=O)[O-])c[nH]1.[Ag],98% (active)
5,O=C1CSC(c2c[nH]c3ccccc23)N1c1cccc(Cl)c1 (stereo not given),97% (active)
6,Fc1cccc(NC(=S)SCc2ccco2)c1,61%
7,S=c1[nH]nc(SCc2ccc(Cl)c(Cl)c2)c2[nH]cnc12,-8%
8,Cc1c(Cl)cccc1NC(=O)/C(Cl)=C(\Cl)C(=O)O,18%
9,Nc1ccc2ccc3cccc4ccc1c2c34,98% (active)
10,O=C(C(/C=N/C(=S)NCc1ccccc1)=C(/O)c1ccccc1)c1ccccc1,97% (active)
11,C/C(=N\NC(=S)Nc1ccc(Cl)cc1)c1nc2ncccc2[nH]1,95% (active)
12,O=C(/C=C\c1ccc(Cl)c(Cl)c1)c1cccs1,11%
13,CC12CC(O)C3C(CCC4CCCCC43C)C1CC/C2=N/O (stereo not given),-5%
14,CCCn1cc2c(SC)nc(SC)nc2n1,99% (active)
15,Cc1ccc(C2(O)c3ccccc3-c3ccccc32)cc1,99% (active)
16,C=CCc1ccc2c(C)cc[n+](C)c2c1O,99% (active)
17,COC(=O)c1nc(NC#N)[nH]c(=O)c1CCCCCc1cnc(NC#N)nc1,-1%
18,Cc1c2cnccc2c(C)c2c1c1ccccc1n2CCOC(=O)c1ccccc1,87% (active)
19,C/C(=N/O)c1ccc2c(c1)C(C)c1ccccc1-2 (stereo not given),-54%
20,Oc1ccc2ccccc2c1I,98% (active)

# Reference: PubChem BioAssay (NCI)
